87 molecules from PubChem BioAssay AID1852 (Sanford-Burnham Center for Chemical Genomics, 2009) can be followed below.

Molecules are shown by their SMILES. Screen size: about 2,500 compounds; about 1,100 (44%) were called active. The set was probably picked from earlier hits. This is one part of the list. Values without a mark were called inactive.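 Rule for the calls: active = inhibition above 50% at 4 µM in the single-point screen; inactive = inhibition of 50% or less.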

The nature of this experiment: blockers of TNF-a NF-kB luciferase induction – cell-based, HEK293T NF-kB-Luc, luminescence, selectivity assay for NOD1/NOD2 signaling inhibitor project, primary screen (AID 1852). The note with it: TNF-a induced, 14 h, at 4 µM, active compounds read high.
A word on the inhibition: it is the change of the read-out against control, counted positive when it falls. As for `Cc1cc(C)nc(Sc2ccc([N+](=O)[O-])cc2[N+](=O)[O-])n1`, the inhibition is -34.5%.
In the case of `O=C(N/N=C/c1c(O)ccc2ccccc12)c1ccc(Br)o1`, the inhibition was 34.2%.
`COc1ccc(C(C(=O)NC2CCCCC2)N(C(=O)CCl)c2ccc(Cl)cc2)cc1` (configuration not stated): the inhibition was 20.4%.
Next, `COc1ccc(-c2cc(C)no2)cc1S(=O)(=O)N1CCN(c2ccc([N+](=O)[O-])cc2)CC1`: 44.5%.
As for `C=CCn1c(O)c(N=NC(=S)Nc2cccc(C)c2)c2ccccc21`, the inhibition was 8.8%.
Turning to `O=C1N/C(=N\N=C\c2ccccn2)SC1Cc1cccc(SC(F)F)c1` (configuration not stated), the inhibition was 109% (active).
Consider `NC(=O)c1c(NC(=O)C(=O)N2CCOCC2)sc2c1CCCC2`, for which the inhibition was 29.8%.
Take `O=C1N(Cc2cccc(Cl)c2)C[C@@H]2C[C@@H](c3cccn3-c3cccnc3)N3CCC[C@@]123`: the inhibition is 4.8%.
Take `CCCCCCCCCCn1c2c(c(=N)c3c1CCC3)CCC2`: the inhibition is 78.4% (active).
As to `COc1ccc(NS(=O)(=O)c2cccc(NC(=O)c3ccc(S(=O)(=O)N4CCCCCC4)cc3)c2)cc1`, the inhibition is 90.7% (active).
Turning to `Cc1[nH]c(=O)c(C(=O)/C=C/c2ccccc2)c2c1CCCC2`, the inhibition is 92% (active).
For `Cc1ccc(C)c(N2CCN(C(=O)CCCCCn3c(=S)[nH]c4ccc(N5CCOCC5)cc4c3=O)CC2)c1`, the inhibition was 96.5% (active).
Consider `COc1ccccc1CN(C)C(=O)c1cc(-c2cc(OC)c(OC)c(OC)c2)nc2ccccc12`, for which the inhibition was 20.3%.
Take `CCC(C)(C)c1ccc(OCCCC[n+]2cccc(C)c2C)c(C(C)(C)CC)c1`: the inhibition was 18.8%.
On to `O=c1[nH]c(CCl)nc2cc(-c3ccc(F)cc3)sc12`, for which the inhibition is 28.3%.
As to `Cc1nc([N+](=O)[O-])c(Br)n1Cc1ccc(Cl)c(Cl)c1`, the inhibition is 7.2%.
On to `Cc1csc(NC(=O)C2CC(=O)N(c3ccc(C)c(C)c3)C2)n1` (configuration not stated), for which the inhibition is -11.9%.
For the molecule `CC(=O)c1ccc(N2CCN(S(=O)(=O)c3ccc4c(c3)CC(C)N4C(C)=O)CC2)cc1` (configuration not stated), the inhibition is 47.2%.
To `COc1ccc(N(C(=O)CCl)C(C(=O)NC2CCCCC2)c2cccnc2)cc1` (configuration not stated) belongs 87.1% (active); to `O=C(N/N=C/c1ccc[nH]1)c1cc(-c2ccc(Cl)cc2)nc2ccccc12`, 3.4%.
With `COc1ccc2cc3c(N)nn(C(=O)c4ccc(F)cc4)c3nc2c1`, the inhibition is 60.6% (active).
Next, `NC(=O)c1nsc(C(=O)N(c2ccccc2F)C(C(=O)NCc2ccc(F)cc2)c2ccc(O)cc2)c1N` (configuration not stated): 69.7% (active).
Turning to `Cc1cc(C(=O)NC2CCCc3c2cnn3-c2ccc(C)c(C)c2)n(C)n1` (configuration not stated), the inhibition was 74.6% (active).
As to `Nc1ccc(Oc2cccc(Oc3ccc(N)cc3)c2)cc1`, the inhibition is 54.8% (active).
In the case of `COc1ccc(Oc2ccccc2/C=N/O)cc1`, the inhibition is 81.6% (active).
Regarding `COc1ccccc1Nc1nc(N)nc(CCl)n1`, the inhibition is 28%.
Turning to `S=C(N/N=C/c1ccc2ncccc2c1)Nc1cccnc1`, the inhibition is 29.3%.
With `O=C(/C=C/c1ccco1)Oc1cc(Br)cc(/C=N/NC(=O)c2ccccc2O)c1`, the inhibition is 44.6%.
As for `O=C(Nc1nnc(-c2ccc(Cl)s2)o1)C1CC1`, the inhibition is -5.5%.
Turning to `Cn1c(/C=C/c2ccc(Br)cc2)c([N+](=O)[O-])c(=O)n(C)c1=O`, the inhibition is -12.1%.
For the molecule `Cn1c(=O)[nH]c(=O)c2c1nc(N1CCC(Cc3ccccc3)CC1)n2Cc1ccccc1`, the inhibition is 41.2%.
Consider `CCCOC(=O)c1ccc(Oc2cn[nH]c2-c2ccc(O)cc2O)cc1`, for which the inhibition was 17.1%.
Next, `CC(=O)c1c(C)[nH]c(C(=O)COC(=O)c2cccc(S(=O)(=O)N(C)c3ccccc3)c2)c1C`: 84.9% (active).
For `Cc1ccc(N=c2oc3cc(O)ccc3cc2C(N)=O)cc1`, the inhibition is 72.5% (active).
Regarding `Nc1c(Cl)ncnc1N/N=C/c1ccccn1`, the inhibition was 109% (active).
Consider `COc1ccc(N2CCN(C(=O)CCC(=O)N3CCOc4ccc(C)cc43)CC2)cc1`, for which the inhibition is 40.5%.
Take `O=C(Nc1nnc(C2CC2)s1)c1cccc(S(=O)(=O)N2CCc3ccccc32)c1`: the inhibition is 9.3%.
To `CCOC(=O)c1c(C)[nH]c(C)c1C(=O)CSc1nc2ccccc2c(=O)n1-c1ccc(CC)cc1` belongs -1.6%; to `COc1cc(/C=N/NC(=O)c2ccc(COc3cc(C)ccc3C(C)C)cc2)cc(OC)c1O`, 40.7%.
For the molecule `COc1cc(/C=N\NC(=O)c2ccc(-c3ccccc3)cc2)cc(Br)c1O`, the inhibition was 43%.
For the molecule `CCC(=O)NC(/C=C/c1ccccc1)c1cc([N+](=O)[O-])c2cccnc2c1O` (configuration not stated), the inhibition is 81.6% (active).
For the molecule `COC(=O)c1cccc2c1-c1ccccc1/C2=N/O`, the inhibition was 67.3% (active).
Next, `Cn1c2ccccc2c(=O)c2c(=O)n(C3CCCCC3)c(-c3cccs3)nc21`: 23.4%; `COc1ccc(-c2csc3nc(-c4ccccc4)oc(=O)c23)cc1OC`: -3.3%; `Cc1ccc(S(=O)(=O)N(C)C)cc1NC(=O)COC(=O)/C=C/c1cnc2ccccc2n1`: 12%.
For the molecule `O=c1[nH]c(=O)n(Cc2ccco2)c2c1C(C(F)(F)F)(C(F)(F)F)N=C(c1ccc(F)cc1)N2`, the inhibition was 90.9% (active).
Next, `NC(=S)Nc1cccc2cn[nH]c12`: 75.7% (active); `Cc1ccc(NC(=O)CCC(=O)N/N=C/c2ccccc2O)cc1`: 58.1% (active).
Next, `O=C1C(Cl)=C(Nc2ccccc2)C(=O)c2ccccc21`: -83.5%; `COc1cc(NS(=O)(=O)c2ccc3ccccc3c2)c2ncccc2c1`: 55.6% (active); `O=C(Nc1ccc(OC(F)F)cc1)Nc1cccc(C(F)(F)F)c1`: 14.2%.
As for `O=C(Nc1ccc2nc3n(c(=O)c2c1)CCCCC3)c1cc([N+](=O)[O-])ccc1F`, the inhibition is 37.4%.
With `O=C(CCl)Nc1ccccc1Sc1ccc(Cl)cc1`, the inhibition was 33.5%.
Consider `O=c1c2c(nc3c(-c4cccc(Br)c4)c[nH]n13)CCCC2`, for which the inhibition was 83% (active).
As to `CC1CC(C)CN(C(=O)CSc2nc(Cc3cccs3)nc3ccccc23)C1` (configuration not stated), the inhibition is -34.3%.
With `O=[N+]([O-])c1ccc(Sc2cccc3cccnc23)c([N+](=O)[O-])c1`, the inhibition is 103% (active).
Next, `O=C(Nc1ccc(CN2CCOCC2)cc1)c1ccc(-c2ccc(Cl)cc2Cl)o1`: 44.2%.
Take `Cc1ccc(NC(=O)C2CCCN(c3ncnc4c3nc3n4CCCCC3)C2)nc1` (configuration not stated): the inhibition is 92.6% (active).
Regarding `Cc1ccc(-c2nn(CCC(=O)O)cc2/C=C\C(=O)c2ccc(Br)cc2)cc1`, the inhibition was 94.7% (active).
Take `O=S(=O)(Nc1nc2ccccc2nc1Cl)c1ccc(Br)cc1`: the inhibition was 20.8%.
Take `O=C(NC1CCCCC1)C(c1cccnc1)N(C(=O)CCl)c1ccc(F)cc1` (configuration not stated): the inhibition is 69.8% (active).
Turning to `Cc1ccc(NC(=O)CC(=O)c2ccc([N+](=O)[O-])cc2)cc1S(=O)(=O)Nc1cccc(Cl)c1`, the inhibition was 15.2%.
Turning to `Cc1ccc(NC(=O)CN(c2ccc(Cl)cc2)S(=O)(=O)c2cc([N+](=O)[O-])ccc2Cl)c(C)c1`, the inhibition is -17.7%.
Next, `O=C(N/N=C/c1ccc([N+](=O)[O-])o1)c1ccccc1NS(=O)(=O)c1cccs1`: 61.1% (active).
Regarding `COc1ccc(-c2csc(NC(=O)c3ccccc3NS(=O)(=O)c3ccc(C)cc3)n2)cc1`, the inhibition was 80.3% (active).
On to `COc1ccccc1OCC(=O)OC/C(O)=C(\C#N)c1nc2ccccc2[nH]1`, for which the inhibition is 98.2% (active).
In the case of `COc1ccc(C(C)=O)cc1Cn1c(=O)cc(C)[nH]c1=O`, the inhibition was 40.6%.
In the case of `C[C@H]1O[C@@H](O[C@H]2[C@@H](O)C[C@H](O[C@H]3[C@@H](O)C[C@H](O[C@H]4CC[C@@]5(C)[C@H](CC[C@@H]6[C@@H]5C[C@@H](O)[C@]5(C)[C@@H](C7=CC(=O)OC7)CC[C@]65O)C4)O[C@@H]3C)O[C@@H]2C)C[C@H](O)[C@@H]1O`, the inhibition is 104% (active).
Consider `O=C(c1ccc(S(=O)(=O)c2cccc(Cl)c2)c([N+](=O)[O-])c1)N1CCN(Cc2ccccc2)CC1`, for which the inhibition was 53.1% (active).
Next, `N=C1S/C(=C\c2ccc(-c3cccc(Cl)c3)o2)C(=O)N1c1nccs1`: 108% (active); `Cc1oc2c(C)c3oc(=O)c(CCC(=O)O)c(C)c3cc2c1-c1ccccc1`: 47%; `CC(=O)Oc1c(C)cc(Cl)cc1C(=O)Nc1ccc([N+](=O)[O-])cc1Cl`: 98.1% (active).
Regarding `O=C(c1ccc(S(=O)(=O)c2cccc(Cl)c2)c([N+](=O)[O-])c1)N1CCN(c2ccccn2)CC1`, the inhibition is 35.5%.
`Cc1ccc(-n2c(C)c([N+](=O)[O-])c3ccc(O)c(CN(C)C)c32)cc1`: the inhibition is 66.1% (active).
Turning to `CCOC(=O)c1oc2ccc(S(=O)(=O)n3nc(-c4ccc(OC)cc4)cc3N)cc2c1C`, the inhibition was 60.2% (active).
With `COc1ccc(CCN2CC(C(=O)N(C)CC(=O)Nc3cccc(F)c3)CC2=O)cc1OC` (configuration not stated), the inhibition was 21.5%.
For the molecule `O=C(NCC1CCN(Cc2ccc(Cl)cc2)CC1)C1CCCN(c2ncnc3c2nc2n3CCCCC2)C1` (configuration not stated), the inhibition was 57.9% (active).
Turning to `O=C(Nc1nc(-c2ccccc2)cs1)c1ccc2c(=O)n3c(nc2c1)CCCCC3`, the inhibition was 106% (active).
Take `Cc1ccc(Cc2c(C)c(C#N)c3[nH]c4ccccc4n3c2=O)cc1`: the inhibition is 74.6% (active).
Regarding `O=C(c1ccc(-c2ccccc2)cc1)N1CCN(c2ccccn2)CC1`, the inhibition was 18.3%.
Next, `CS(=O)(=O)c1ccc(S(=O)CC(=O)OCc2ccccc2)c([N+](=O)[O-])c1` (configuration not stated): 50.2% (active); `C/C(=N\NC(=O)c1c(C)nc2ccccn12)c1ccc(O)cc1O`: 69.2% (active).
In the case of `O=C1CCSc2ccc(Cl)cc2N1Cc1cccc(Cl)c1`, the inhibition was 17.4%.
For the molecule `COC(=O)c1ccc2c(c1O)C(=O)c1ccccc1C2=O`, the inhibition was -53.2%.
With `CCOC(=O)c1ccc(NC(=O)c2ccc(CN3CCc4ccccc4C3)cc2)cc1`, the inhibition is 46.3%.
To `CCCCCCCC[n+]1cccc2c3ccccc3ccc21` belongs 83.6% (active).
Take `O=C(NCCc1ccccc1)c1ccc2c(c1)OCO2`: the inhibition is -77.5%.
